The source made the active and inactive calls. Unless noted, no rule for the calls is given here.
Legend:
[1] = resazurin metabolic signal in HepG2 cells – cell-based, resazurin fluorescence, 24 h, PK04 Diversity Set, profiling panel (AID 1172); conditions: HepG2 viability, higher = more signal; also: test concentration not given here
[2] = budding yeast growth changes without added modifier – OD600, strain BY4716, 24 h, basal condition, primary screen (AID 1173); conditions: S. cerevisiae BY4716 growth, OD600, 24 h; higher = more signal, called active from +8 up or from −8 down
[3] = viability profiling in MM1S myeloma cells – cell-based, resazurin fluorescence, basal, 24 h, PK04 Diversity Set, profiling panel (AID 1174); conditions: higher = more signal, called active from +8 up or from −8 down;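 also: MM1S multiple myeloma cell line; test concentration not given here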
[4] = target: Dihydroorotate dehydrogenase (quinone), mitochondrial (Plasmodium falciparum (isolate 3D7)) (UniProt Q08210); experiment: inhibition of P. falciparum DHODH – biochemical, C-terminal His tag, absorbance 600 nm, primary screen (AID 1175); conditions: PfDHODH enzyme, DCIP absorbance 600 nm; higher = more signal, called active from +8 up or from −8 down;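 also: recombinant parasite enzyme with a five histidine tag at its C terminus; test concentration not given here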
[5] = inhibition of PAO1 biofilm formation – strain PAO1, LB-PBS medium, absorbance 600 nm, primary screen (AID 1176); also: test concentration not given here; conditions: P. aeruginosa PAO1 growth/biofilm, A600, 12 h; higher = more signal
[6] = growth modulation of vineyard yeast isolate – strain RM11-1a, OD600, basal, 24 h, primary screen (AID 1177);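 also: cultures grown under basal conditions with no added stressor; test concentration not given here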; conditions: S. cerevisiae RM11-1a growth, OD600, 24 h; higher = more signal, called active from +8 up or from −8 down
[7] = growth of efflux-deficient E. coli DRC39 – strain DRC39, OD650, 24 h, E. coli filamentation inducers, primary screen (AID 1178);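 also: growth measured as culture turbidity by optical density at 650 nm; test concentration not given here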; conditions: E. coli DRC39 acrAB, higher = more signal, called active from +8 up or from −8 down
[8] = growth of efflux-deficient E. coli DRC39 – strain DRC39, OD650, 48 h, E. coli filamentation inducers, primary screen (AID 1179);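 also: screen aims at cell division blockers that make cells filament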; conditions: E. coli DRC39 delta-acrAB growth, higher = more signal, called active from +8 up or from −8 down
[9] = viability profiling in RPMI8226 myeloma cells – cell-based, resazurin fluorescence, basal, 24 h, PK04 Diversity Set, profiling panel (AID 1180); conditions: higher = more signal;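 also: RPMI8826 multiple myeloma cell line at 5000 cells per well; test concentration not given here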
[10] = target: E3 ubiquitin-protein ligase XIAP (Homo sapiens) (UniProt P98170); experiment: small molecules binding XIAP protein – biophysical, small-molecule microarray, fluorescence 635 nm, primary screen (AID 1181); conditions: higher = more signal;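 also: score merges 667 nm emission and signal to noise over triplicate slides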
E3 ubiquitin-protein ligase XIAP (Homo sapiens), sequence (P98170 whole entry, looked up): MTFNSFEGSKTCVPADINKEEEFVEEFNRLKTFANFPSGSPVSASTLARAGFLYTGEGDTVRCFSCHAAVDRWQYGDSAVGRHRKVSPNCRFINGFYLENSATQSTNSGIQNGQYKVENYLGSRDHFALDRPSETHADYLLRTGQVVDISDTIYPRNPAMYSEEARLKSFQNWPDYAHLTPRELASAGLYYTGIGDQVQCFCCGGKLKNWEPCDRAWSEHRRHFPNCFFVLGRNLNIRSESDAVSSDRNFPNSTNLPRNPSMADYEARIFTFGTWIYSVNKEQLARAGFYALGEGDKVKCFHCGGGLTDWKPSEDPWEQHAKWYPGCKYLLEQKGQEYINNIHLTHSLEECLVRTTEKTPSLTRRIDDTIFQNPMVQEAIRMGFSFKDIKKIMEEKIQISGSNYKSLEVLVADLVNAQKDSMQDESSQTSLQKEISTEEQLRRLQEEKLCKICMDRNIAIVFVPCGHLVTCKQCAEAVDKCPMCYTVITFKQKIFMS

Dihydroorotate dehydrogenase (quinone), mitochondrial (Plasmodium falciparum (isolate 3D7)), sequence (Q08210 whole entry, looked up): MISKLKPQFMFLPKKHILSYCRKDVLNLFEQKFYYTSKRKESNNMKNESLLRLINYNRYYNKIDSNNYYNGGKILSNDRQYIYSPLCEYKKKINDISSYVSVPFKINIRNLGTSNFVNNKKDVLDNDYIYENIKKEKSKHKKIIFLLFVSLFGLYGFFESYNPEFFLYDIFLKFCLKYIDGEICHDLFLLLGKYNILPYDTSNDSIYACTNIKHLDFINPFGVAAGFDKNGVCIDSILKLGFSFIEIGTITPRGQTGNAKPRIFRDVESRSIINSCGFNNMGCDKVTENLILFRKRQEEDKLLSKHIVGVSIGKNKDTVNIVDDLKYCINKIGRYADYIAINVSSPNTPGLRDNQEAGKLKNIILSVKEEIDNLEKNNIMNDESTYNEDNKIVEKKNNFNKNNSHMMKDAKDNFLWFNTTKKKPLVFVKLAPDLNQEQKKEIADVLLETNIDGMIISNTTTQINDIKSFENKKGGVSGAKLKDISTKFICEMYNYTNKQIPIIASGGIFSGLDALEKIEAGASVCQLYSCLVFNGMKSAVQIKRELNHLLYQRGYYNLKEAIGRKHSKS

Compound	z-score [1]	z-score [2]	z-score [3]	composite z-score [4]	z-score [5]	z-score [6]	z-score [7]	z-score [8]	z-score [9]	composite z-score [10]
CO[C@@H]1COC(=O)[C@H](C)NC(=O)[C@@H](C)COC(=O)CCC[C@H]1C	0.868	0.0728 (inactive)	-0.516 (inactive)	-0.926 (inactive)	-0.892 (inactive)	0.0233 (inactive)	0.277 (inactive)	-0.297 (inactive)	-0.0734	-0.153
O=C1[C@H]2[C@H]3[C@H](O)[C@H](O)CC(=NO[C@@H]4O[C@H](CO)[C@@H](O)[C@H](O)[C@H]4O)[C@H]3CC[C@H]2C(=O)N1C1CCCCC1	0.241	0.205 (inactive)	-0.655 (inactive)	0.26 (inactive)	-0.613 (inactive)	-0.629 (inactive)	0.411 (inactive)	0.232 (inactive)	-0.815	0.155
CC(C)=NOCc1ccc(-c2cc(-c3ccccc3)no2)cc1	-0.503	0.288 (inactive)	-0.284 (inactive)	0.21 (inactive)	-0.446 (inactive)	-0.194 (inactive)	0.302 (inactive)	0.387 (inactive)	-0.424	0.103
COc1ccc(-c2nc3c(c4c2C[C@H](C)OC4)CN(CCC(C)C)CC3)cc1	-0.182	-0.827 (inactive)	-0.145 (inactive)	-0.133 (inactive)	0.262 (inactive)	0.602 (inactive)	1.15 (inactive)	0.479 (inactive)	-0.239	-0.0559
CCN1C(=O)[C@H]2[C@H]3[C@H](O)[C@H](O)CC(=NO[C@@H]4O[C@H](CO)[C@@H](O)[C@H](O)[C@H]4O)[C@@H]3CC[C@H]2C1=O	-0.59	-0.369 (inactive)	-0.596 (inactive)	-0.794 (inactive)	-0.343 (inactive)	-0.654 (inactive)	0.226 (inactive)	0.117 (inactive)	-0.922	0.0623
C=CCNC(=O)[C@H]1[C@@H]2C(=O)O[C@@H](c3ccccc3)[C@@H](c3ccccc3)N2[C@@H](c2ccc(O)cc2)[C@]12C(=O)N(C(=O)OCCOC)c1ccc(C#CC3=CCCCC3)cc12	0.467	0.107 (inactive)	-0.61 (inactive)	-0.629 (inactive)	0.858 (inactive)	1.01 (inactive)	-0.925 (inactive)	-0.723 (inactive)	-0.205	0.22
COC(=O)[C@H](C)NC(=O)CCC1CC(OC(=O)NCc2cccc3ccccc23)CC2(CCCC(COC(=O)NCC3CCCCC3)O2)O1 (stereo not given in full)	1.14	-0.201 (inactive)	0.486 (inactive)	-0.533 (inactive)	-0.127 (inactive)	0.617 (inactive)	0.0476 (inactive)	-0.399 (inactive)	1.23	-0.02
O=C(NN=C1C[C@@H](O)[C@@H](O)[C@@H]2[C@@H]3C(=O)N(c4cccc(Oc5ccccc5)c4)C(=O)[C@@H]3CC[C@@H]12)OCc1ccccc1	-0.198	0.498 (inactive)	0.243 (inactive)	0.351 (inactive)	0.0942 (inactive)	0.775 (inactive)	-0.134 (inactive)	-0.192 (inactive)	0.464	-0.0506
COCCCNC(=O)[C@]1(CCC(=O)OC(C)(C)C)N=C(c2ccc(OCCCO)cc2)O[C@@H]1c1ccccc1N=[N+]=[N-]	1.18	-0.334 (inactive)	-0.637 (inactive)	0.08 (inactive)	0.149 (inactive)	0.149 (inactive)	0.615 (inactive)	0.0528 (inactive)	-0.128	0.121
CCN1C(=O)[C@H]2[C@H]3[C@H](O)[C@H](O)CC(=NOCc4ccccc4)[C@H]3CC[C@H]2C1=O	-0.322	-0.0753 (inactive)	-0.344 (inactive)	-0.422 (inactive)	0.164 (inactive)	-0.889 (inactive)	0.114 (inactive)	0.293 (inactive)	-0.855	0.0785
COC(=O)[C@@]1(Cc2ccc(F)cc2)[C@@H]2C(=CC(=O)[C@H]2CC(=O)C(=O)N(C)C)CN1C(=O)c1ccccc1	-1.46	1.69 (inactive)	-2.73 (inactive)	0.354 (inactive)	0.784 (inactive)	1.38 (inactive)	-0.0125 (inactive)	0.0104 (inactive)	-2.94	-0.174
CN1C(=O)C2C=CC(C(O)c3ccc(Br)cc3)N(N(c3ccccc3)c3ccccc3)C2C1=O (stereo not given)	-0.456	0.431 (inactive)	-1.19 (inactive)	1.02 (inactive)	1.01 (inactive)	1.32 (inactive)	-0.499 (inactive)	-0.283 (inactive)	-0.629	-0.0255
CCOC(=O)[C@H](CC(C)C)NC(=O)CCC1CC(OC(=O)NCc2cccc3ccccc23)CC2(CCCC(COC(=O)NCCc3ccccc3OC)O2)O1 (stereo not given in full)	0.563	-0.581 (inactive)	0.072 (inactive)	-0.987 (inactive)	0.684 (inactive)	-0.0922 (inactive)	-0.436 (inactive)	-0.141 (inactive)	-0.31	-0.134

From PubChem BioAssay
